Molecules are shown by their SMILES. Structures can show the parent of a compound that is named as a salt.

Experimental findings from the supplement of paper PMC8269313 are described below.

This assay relates to 4T1. Description: % inhibition of 4T1 cell number vs DMSO control; higher = stronger growth inhibition. The conditions noted are these: 1 µM, 3 days. An outline of the steps:
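In 96-well imaging plates whose edge wells went unused, 3000 4T1-H2B-GFP mouse breast cancer cells per well were seeded in 2% FBS medium onto plastic, denuded lung matrix, mCAF1 fibroblast-derived matrix, Matrigel (15 μg/mL) or 0.2% gelatin. Sixteen hours on, kinase inhibitors went in at 1 μM final for 3 days before formalin fixation, DAPI staining and imaging on an INCell Analyzer 2200. Counting of GFP-positive nuclei gave cell numbers, from which percent inhibition relative to control was derived.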

[1] abbreviates: substrate: lung fibroblast-derived matrix.
Where [2] appears, read: substrate: mCAF1 fibroblast-derived matrix.

For the compound `CCCC(=O)Oc1ccc2[nH]c(C(=O)c3cc4ccccc4[nH]3)cc2c1` [PDGF Receptor Tyrosine Kinase Inhibitor II], the “% inhibition of 4T1 cell number” value was -18.7% (substrate: Matrigel); -112% (substrate: gelatin); -6.16% under setting [1]; 1.3% under setting [2]; -70.2% (substrate: plastic).

Turning to `Brc1c(Br)c(Br)c2n[nH]nc2c1Br` [Casein Kinase II Inhibitor I], the “% inhibition of 4T1 cell number” value by setting is: (substrate: Matrigel) 49.8%; (substrate: gelatin) 40.2%; under setting [1], 1.56%; under setting [2], -30.6%; (substrate: plastic) 39.4%.

`Nc1[nH]nc2nnc(-c3c(-c4ccccc4)nn4ccccc34)cc12`: the “% inhibition of 4T1 cell number” value (substrate: Matrigel) is -37.8%; the “% inhibition of 4T1 cell number” value (substrate: gelatin) was -5.47%; the “% inhibition of 4T1 cell number” value under setting [1] is -14.3%; the “% inhibition of 4T1 cell number” value under setting [2] is 1.41%; the “% inhibition of 4T1 cell number” value (substrate: plastic) was -58.3%.

For `N#CCCc1ccc2c(c1)-c1[nH]c3ccc([N+](=O)[O-])cc3c1CC(=O)N2` [Alsterpaullone, 2-Cyanoethyl], the “% inhibition of 4T1 cell number” value is, setting by setting: (substrate: Matrigel) 55.6%; (substrate: gelatin) 51.8%; under setting [1], -1.58%; under setting [2], 45.1%; (substrate: plastic) 72.9%.

Regarding `O=C(Nc1ccc(-c2cn[nH]c2)cc1)C1COc2ccccc2O1` (stereo not given) [Rho Kinase Inhibitor V], the “% inhibition of 4T1 cell number” value (substrate: Matrigel) was -9.35%; the “% inhibition of 4T1 cell number” value (substrate: gelatin) came to 14.6%; the “% inhibition of 4T1 cell number” value under setting [1] was -8.88%; the “% inhibition of 4T1 cell number” value under setting [2] stood at 7.12%; the “% inhibition of 4T1 cell number” value (substrate: plastic) was -3.09%.

As to `CC(=O)O/N=C1/C(c2c(O)[nH]c3cc(Br)ccc23)=Nc2ccccc21` [GSK-3 Inhibitor X], the “% inhibition of 4T1 cell number” value is, setting by setting: (substrate: Matrigel) -22.6%; (substrate: gelatin) 52.7%; under setting [1], -8.8%; under setting [2], 59.3%; (substrate: plastic) 58.1%.

`CC(C)n1cnc2c(NCc3ccccc3)nc(NCCCO)nc21` [Bohemine]: the “% inhibition of 4T1 cell number” value by setting is: (substrate: Matrigel) 16.5%; (substrate: gelatin) 13%; under setting [1], 0.282%; under setting [2], -0.566%; (substrate: plastic) -30.7%.

Turning to `COc1cc2ncnc(Nc3ccc(Oc4ccccc4)cc3)c2cc1OC` [Src Kinase Inhibitor I], the “% inhibition of 4T1 cell number” value reads like this: (substrate: Matrigel) -19.5%; (substrate: gelatin) -6.86%; under setting [1], -13.5%; under setting [2], 32.6%; (substrate: plastic) -35.4%.

Regarding `CC(C)n1cnc2c(NCc3ccccc3O)nc(NCCCO)nc21` [Cdk Inhibitor, p35], the “% inhibition of 4T1 cell number” value by setting is: (substrate: Matrigel) 20.1%; (substrate: gelatin) 13.4%; under setting [1], -6.35%; under setting [2], -51.8%; (substrate: plastic) 14.9%.

For `O=C1C(=Cc2ccc(O)cc2)C2=Nc3ccccc3C2=C1C1=C2C(=Nc3ccccc32)C(=Cc2ccc(O)cc2)C1=O` [Scytonemin, Lyngbya sp.], the “% inhibition of 4T1 cell number” value by setting is: (substrate: Matrigel) 46.6%; (substrate: gelatin) 52.5%; under setting [1], 65.9%; under setting [2], 26.2%; (substrate: plastic) 39.5%.

In the case of `c1nc2c(NC3CCCCC3)nc(Nc3ccc(N4CCOCC4)cc3)nc2[nH]1` [Reversine], the “% inhibition of 4T1 cell number” value by setting is: (substrate: Matrigel) 91%; (substrate: gelatin) 89.5%; under setting [1], 7.75%; under setting [2], 85.6%; (substrate: plastic) 63.1%.

With `O=S(=O)(NCCNC/C=C/c1ccc(Br)cc1)c1cccc2cnccc12` [H-89, Dihydrochloride], the “% inhibition of 4T1 cell number” value was -2.21% (substrate: Matrigel); 25.6% (substrate: gelatin); -2.1% under setting [1]; 36% under setting [2]; -37.5% (substrate: plastic).

With `O=C1Nc2ccc(Cl)cc2/C1=C/c1cc(Cl)c(O)c(Cl)c1` [PKR Inhibitor, Negative Control], the “% inhibition of 4T1 cell number” value by setting is: (substrate: Matrigel) -11.8%; (substrate: gelatin) -80.4%; under setting [1], 86.7%; under setting [2], 8.78%; (substrate: plastic) -63.2%.

As for `O=C1c2ccccc2-c2nc3nnnn3nc21` [PDK1/Akt/Flt Dual Pathway Inhibitor], the “% inhibition of 4T1 cell number” value (substrate: Matrigel) was 99%; the “% inhibition of 4T1 cell number” value (substrate: gelatin) was 97.3%; the “% inhibition of 4T1 cell number” value under setting [1] was -19.8%; the “% inhibition of 4T1 cell number” value under setting [2] worked out at 95.4%; the “% inhibition of 4T1 cell number” value (substrate: plastic) turned out to be 97%.

As for `O=S(=O)(c1cccc2c(I)cccc12)N1CCCNCC1` [ML-7, Hydrochloride], the “% inhibition of 4T1 cell number” value is, setting by setting: (substrate: Matrigel) 23%; (substrate: gelatin) 24.2%; under setting [1], -1.62%; under setting [2], 33.6%; (substrate: plastic) -7.72%.

Regarding `O=c1cc(N2CCNCC2)oc2c(-c3ccccc3)cccc12`, the “% inhibition of 4T1 cell number” value runs as follows: (substrate: Matrigel) -14.2%; (substrate: gelatin) -6.29%; under setting [1], -1.5%; under setting [2], 6.84%; (substrate: plastic) -42.8%.

As to `O=Nc1c(-c2c(O)[nH]c3cc(Br)ccc23)[nH]c2ccccc12` [GSK-3 Inhibitor IX], the “% inhibition of 4T1 cell number” value (substrate: Matrigel) was -37.5%; the “% inhibition of 4T1 cell number” value (substrate: gelatin) is -7.89%; the “% inhibition of 4T1 cell number” value under setting [1] was -2.79%; the “% inhibition of 4T1 cell number” value under setting [2] was determined as 55.1%; the “% inhibition of 4T1 cell number” value (substrate: plastic) was determined as 42.2%.

For `CNCCNS(=O)(=O)c1cccc2cnccc12` [H-8, Dihydrochloride], the “% inhibition of 4T1 cell number” value is -17.7% (substrate: Matrigel); 25.7% (substrate: gelatin); -6.96% under setting [1]; 30.5% under setting [2]; -63% (substrate: plastic).

With `Cn1sc(=O)n(Cc2ccccc2)c1=O` [GSK-3b Inhibitor I], the “% inhibition of 4T1 cell number” value (substrate: Matrigel) is -33.1%; the “% inhibition of 4T1 cell number” value (substrate: gelatin) amounted to 10.3%; the “% inhibition of 4T1 cell number” value under setting [1] stood at 9.49%; the “% inhibition of 4T1 cell number” value under setting [2] turned out to be 21.6%; the “% inhibition of 4T1 cell number” value (substrate: plastic) is -62.7%.

As to `O=C(Nc1cccc(Nc2nccc(Nc3cccc(C(F)(F)F)c3)n2)c1)C1CC1` [Aurora Kinase Inhibitor III], the “% inhibition of 4T1 cell number” value reads like this: (substrate: Matrigel) 54.8%; (substrate: gelatin) 74.5%; under setting [1], 97.8%; under setting [2], 15%; (substrate: plastic) 63.6%.

As for `CN(C)S(=O)(=O)c1ccc2c(c1)/C(=C/c1cc3c([nH]1)CCCC3)C(=O)N2`, the “% inhibition of 4T1 cell number” value reads like this: (substrate: Matrigel) -10.2%; (substrate: gelatin) 2.33%; under setting [1], -16.4%; under setting [2], -22.1%; (substrate: plastic) -51.8%.

Take `CCOc1nc(NC(=O)Cc2cc(OC)ccc2OC)cc(N)c1C#N` [JNK Inhibitor VIII]: the “% inhibition of 4T1 cell number” value by setting is: (substrate: Matrigel) -7.17%; (substrate: gelatin) 11.6%; under setting [1], -17.8%; under setting [2], 31.4%; (substrate: plastic) -42.5%.

For the compound `Cn1cc(C2=C(c3cn(CCCSC(=N)N)c4ccccc34)C(=O)NC2=O)c2ccccc21`, the “% inhibition of 4T1 cell number” value is, setting by setting: (substrate: Matrigel) -9.32%; (substrate: gelatin) 35.1%; under setting [1], -2.42%; under setting [2], 48.6%; (substrate: plastic) -25.7%.

For `COc1cc2ncn(-c3cc(OCc4ccccc4S(C)(=O)=O)c(C#N)s3)c2cc1OC` [IKK-3 Inhibitor IX], the “% inhibition of 4T1 cell number” value runs as follows: (substrate: Matrigel) -14.6%; (substrate: gelatin) -1.27%; under setting [1], 1.67%; under setting [2], 6.5%; (substrate: plastic) -26.7%.

For `CCC(CO)Nc1nc(NCc2ccccc2)c2ncn(C(C)C)c2n1` [Roscovitine, (S)-Isomer], the “% inhibition of 4T1 cell number” value is -4.8% (substrate: Matrigel); 59.2% (substrate: gelatin); 1.55% under setting [1]; 29.4% under setting [2]; -6.54% (substrate: plastic).

Regarding `O=[N+]([O-])c1ccc(-c2nc(-c3ccc(F)cc3)c(-c3ccncc3)[nH]2)cc1`, the “% inhibition of 4T1 cell number” value reads like this: (substrate: Matrigel) -4.18%; (substrate: gelatin) 12%; under setting [1], -11.4%; under setting [2], 26.1%; (substrate: plastic) -60.5%.

With `O=C(Nc1cc(Cl)cc2c1[nH]c1cnccc12)c1cccnc1` [IKK Inhibitor X], the “% inhibition of 4T1 cell number” value is 42.5% (substrate: Matrigel); 25.8% (substrate: gelatin); -6.01% under setting [1]; -10% under setting [2]; 57.7% (substrate: plastic).

For the compound `CC(C)[C@H](CO)Nc1nc(Nc2cccc(Cl)c2)c2ncn(C(C)C)c2n1` [Purvalanol A], the “% inhibition of 4T1 cell number” value by setting is: (substrate: Matrigel) -8.87%; (substrate: gelatin) 15.8%; under setting [1], 83.6%; under setting [2], 40.3%; (substrate: plastic) -20.5%.
